For assay [1], the system named is Plasmodium falciparum Sir2 (PF13_0152, Sir2A). Kind of assay: pfSir2 binders on small-molecule microarrays, primary screen, biochemical, small-molecule microarray, 635 nm fluorescence (AID 1098).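 Note: score merges spot fluorescence intensity with its signal-to-noise ratio.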 The note with it: small-molecule microarray binding, fluorescence 635 nm; higher = more signal.
A short description of assay [2]: small-molecule microarray binders of probe aDKK1, primary screen, biochemical, biotinylated probe, 635/667 nm fluorescence (AID 1099).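 Note: score merges 667nm spot fluorescence with signal to noise across triplicate slides.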 The note with it: higher = more signal.
Assay [3] in a line: small-molecule microarray binders of probe aCHRDL2, primary screen, biochemical, biotinylated probe, 635/667 nm fluorescence (AID 1100). The note with it: higher = more signal.
A short description of assay [4]: splicing luciferase reporter signal modulators, primary screen, spliceosome inhibition project, cell-based, HEK293, splice +/- reporter (AID 1101).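 Note: HEK293 cells carrying a splicing-competent luciferase reporter gene; test concentration not given here.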 The note with it: luminescence, 24 h, higher = more signal, called active from +8 up or from −8 down. On the technique in general: A reporter such as luciferase makes a cellular process visible.
The target of assay [5] is Fibroblast growth factor 10 (Homo sapiens) (UniProt O15520). Nature of the assay: FGF10 binders on small-molecule microarrays, primary screen, biochemical, small-molecule microarray, 635 nm fluorescence (AID 1102). The note with it: FGF10 binding, fluorescence 635 nm, higher = more signal.
Sequence of Fibroblast growth factor 10 (Homo sapiens) (O15520 whole entry, looked up): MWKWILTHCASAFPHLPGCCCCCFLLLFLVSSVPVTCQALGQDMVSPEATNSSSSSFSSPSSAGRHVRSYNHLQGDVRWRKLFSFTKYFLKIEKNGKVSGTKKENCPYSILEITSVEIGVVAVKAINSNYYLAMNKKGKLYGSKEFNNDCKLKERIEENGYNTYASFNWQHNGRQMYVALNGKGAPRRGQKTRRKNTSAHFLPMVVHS
Assay [6] deals with glycogen synthase kinase-3 (GSK3A per assay name; protocol says GSK3B). Kind of assay: GSK3 binders on small-molecule microarrays, primary screen, biochemical, small-molecule microarray, 635 nm fluorescence, GSK3A (AID 1103). Note: the record names both GSK3A and GSK3B. The note with it: small-molecule microarray binding, fluorescence 635 nm; higher = more signal.
For assay [7], the target named is Epidermal growth factor receptor (Homo sapiens) (UniProt P00533). Nature of the assay: EGFR binders on small-molecule microarrays, primary screen, biochemical, small-molecule microarray, 635 nm fluorescence (AID 1104).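 Note: score merges 667 nm emission intensity with spot signal to noise over triplicate slides.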 The note with it: EGFR binding, higher = more signal.
Sequence of Epidermal growth factor receptor (Homo sapiens) (P00533 whole entry, looked up): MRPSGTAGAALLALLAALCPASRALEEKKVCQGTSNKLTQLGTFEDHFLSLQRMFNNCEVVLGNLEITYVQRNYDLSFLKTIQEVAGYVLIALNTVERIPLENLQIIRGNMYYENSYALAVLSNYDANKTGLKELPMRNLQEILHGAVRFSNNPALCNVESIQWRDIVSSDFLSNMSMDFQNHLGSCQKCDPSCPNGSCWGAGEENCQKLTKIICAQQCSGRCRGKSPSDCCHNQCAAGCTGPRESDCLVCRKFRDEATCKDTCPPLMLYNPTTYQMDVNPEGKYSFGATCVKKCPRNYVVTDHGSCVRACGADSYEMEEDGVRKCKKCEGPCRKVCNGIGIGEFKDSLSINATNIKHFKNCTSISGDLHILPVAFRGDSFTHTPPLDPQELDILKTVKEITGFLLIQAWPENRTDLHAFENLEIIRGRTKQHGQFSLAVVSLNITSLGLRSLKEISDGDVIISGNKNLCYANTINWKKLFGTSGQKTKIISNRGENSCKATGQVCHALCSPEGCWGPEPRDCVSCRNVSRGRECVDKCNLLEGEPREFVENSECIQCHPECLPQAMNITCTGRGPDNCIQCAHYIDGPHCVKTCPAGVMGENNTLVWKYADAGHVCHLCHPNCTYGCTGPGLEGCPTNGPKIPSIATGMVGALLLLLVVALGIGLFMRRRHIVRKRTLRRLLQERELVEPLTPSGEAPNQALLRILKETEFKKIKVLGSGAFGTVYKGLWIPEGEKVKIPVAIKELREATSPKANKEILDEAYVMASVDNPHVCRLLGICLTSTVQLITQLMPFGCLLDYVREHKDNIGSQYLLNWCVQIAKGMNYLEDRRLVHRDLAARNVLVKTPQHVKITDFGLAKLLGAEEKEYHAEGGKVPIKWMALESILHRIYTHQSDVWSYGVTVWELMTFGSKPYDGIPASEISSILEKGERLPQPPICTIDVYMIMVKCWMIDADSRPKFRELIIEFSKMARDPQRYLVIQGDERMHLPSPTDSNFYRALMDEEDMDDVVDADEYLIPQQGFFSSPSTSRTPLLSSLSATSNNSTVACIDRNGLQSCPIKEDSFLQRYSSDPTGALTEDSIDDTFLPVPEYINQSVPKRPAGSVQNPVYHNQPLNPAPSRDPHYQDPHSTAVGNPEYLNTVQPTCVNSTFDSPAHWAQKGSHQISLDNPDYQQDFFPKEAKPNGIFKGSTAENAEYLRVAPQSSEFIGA
For assay [8], the target named is Follistatin-related protein 3 (Homo sapiens) (UniProt O95633). Kind of assay: FSTL3 binders on small-molecule microarrays, primary screen, biochemical, small-molecule microarray, 635 nm fluorescence (AID 1105).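 Note: score merges emission near 667 nm and signal to noise per printed spot across three slides.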 The note with it: FSTL3 binding, higher = more signal.
Sequence of Follistatin-related protein 3 (Homo sapiens) (O95633 whole entry, looked up): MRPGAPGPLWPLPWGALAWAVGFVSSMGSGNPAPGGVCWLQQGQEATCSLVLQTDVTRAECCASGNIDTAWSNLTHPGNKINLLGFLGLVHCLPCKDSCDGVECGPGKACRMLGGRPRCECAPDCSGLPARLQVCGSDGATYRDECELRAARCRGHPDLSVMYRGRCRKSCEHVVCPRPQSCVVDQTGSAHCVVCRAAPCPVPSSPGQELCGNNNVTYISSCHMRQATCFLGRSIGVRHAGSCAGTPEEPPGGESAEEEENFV
For assay [9], the target named is Dickkopf-related protein 1 (Homo sapiens) (UniProt O94907). Nature of the assay: DKK1 binders on small-molecule microarrays, primary screen, biochemical, small-molecule microarray, 635 nm fluorescence scan (AID 1106).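 Note: score merges emission near 667 nm with signal to noise over three replicate slides.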 The note with it: DKK1 binding, higher = more signal.
Sequence of Dickkopf-related protein 1 (Homo sapiens) (O94907 whole entry, looked up): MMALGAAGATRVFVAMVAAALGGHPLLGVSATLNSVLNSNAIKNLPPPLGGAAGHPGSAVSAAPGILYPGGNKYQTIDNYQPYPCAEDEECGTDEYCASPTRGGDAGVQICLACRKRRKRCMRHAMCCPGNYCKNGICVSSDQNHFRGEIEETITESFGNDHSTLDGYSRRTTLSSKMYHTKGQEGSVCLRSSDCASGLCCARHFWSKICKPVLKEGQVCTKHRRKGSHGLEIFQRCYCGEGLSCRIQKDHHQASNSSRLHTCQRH
Assay [10] relates to Inhibin beta A chain (activin A). Kind of assay: INHBA (activin A) binders on microarrays, primary screen, biochemical, small-molecule microarray, 635 nm fluorescence scan (AID 1107).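 Note: mouse activin A protein probed at 4.33 µg/mL on printed slides; score merges bound-protein fluorescence near 667 nm with spot signal-to-noise.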 The note with it: small-molecule microarray binding, higher = more signal.
The test system of assay [11] is Human papillomavirus type 1a protein E7 (residues 44-93). Nature of the assay: HPV1a E7 fragment binders on microarrays, primary screen, biochemical, small-molecule microarray, residues 44-93, 635 nm fluorescence (AID 1108).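 Note: E7 fragment applied at 1 µg/mL in TBST for 1 h at 4 C; score combines spot fluorescence with its signal to noise ratio.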 The note with it: small-molecule microarray binding, fluorescence 635 nm; higher = more signal.
Assay [12] can be described thus: modulators of HCV replicon luciferase signal, primary screen, HCV replication inhibitor project, Huh7 cells, luciferase reporter (AID 1109).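 Note: huh7 hepatoma cells harbouring a luciferase neomycin HCV replicon reporter; luciferase luminescence as measure of HCV replicon replication; test concentration not given here.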 The note with it: 48 h, higher = more signal.
The target of assay [13] is Left-right determination factor 2 (Homo sapiens) (UniProt O00292). Nature of the assay: LEFTY2 binders on small-molecule microarrays, primary screen, biochemical, small-molecule microarray, 635 nm fluorescence scan (AID 1110). The note with it: LEFTY2 binding, higher = more signal.
Sequence of Left-right determination factor 2 (Homo sapiens) (O00292 whole entry, looked up): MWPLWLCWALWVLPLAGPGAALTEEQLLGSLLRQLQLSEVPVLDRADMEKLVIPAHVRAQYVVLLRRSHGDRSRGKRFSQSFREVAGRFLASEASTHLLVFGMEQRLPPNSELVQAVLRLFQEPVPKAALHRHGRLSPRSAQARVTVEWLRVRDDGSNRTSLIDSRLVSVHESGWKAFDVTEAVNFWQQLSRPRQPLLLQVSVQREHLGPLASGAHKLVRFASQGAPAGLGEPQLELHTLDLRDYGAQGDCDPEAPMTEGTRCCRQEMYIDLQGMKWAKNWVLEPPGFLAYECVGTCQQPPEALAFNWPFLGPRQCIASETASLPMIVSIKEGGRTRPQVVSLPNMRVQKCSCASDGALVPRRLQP
In assay [14] the target is Calmodulin-1 (Homo sapiens) (UniProt P0DP23). Kind of assay: CALM1 binders on microarrays, EGTA buffer, profiling panel, biochemical, small-molecule microarray, Cy5-labelled CALM1 (AID 1111).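 Note: labelled calmodulin applied in Tris saline Tween buffer holding calcium plus EGTA and DTT.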 The note with it: Cy5-CALM1 binding fluorescence, higher = more signal.
The target is the same in assay [15]. Kind of assay: calcium-bound CALM1 binders on microarrays, profiling panel, artefact control for SMM control-protein annotation, biochemical, small-molecule microarray, Cy5-labelled CALM1, plus calcium (AID 1112).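 Note: score merges spot fluorescence with signal to noise from triplicate slides.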 The note with it: Cy5-CALM1 binding fluorescence, higher = more signal.
The nature of assay [16]: small-molecule microarray binders of probe aWnt5a, primary screen, biochemical, biotinylated probe, 635/667 nm fluorescence (AID 1113).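 Note: score merges 667 nm fluorescence intensity with signal-to-noise per printed feature.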 The note with it: higher = more signal.
A short description of assay [17]: small-molecule microarray binders of probe aShh, primary screen, biochemical, biotinylated probe, 635/667 nm fluorescence (AID 1114).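 Note: probe is biotin-labelled aShh protein from a stem cell growth factor screen; measures binding of labelled protein to compounds printed on the slide; score merges feature fluorescence at 667 nm with signal-to-noise.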 The note with it: higher = more signal.
The nature of assay [18]: small-molecule microarray binders of probe aNog, primary screen, biochemical, biotinylated probe, 635/667 nm fluorescence (AID 1115).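 Note: probe is biotinylated aNog protein used at 0.15 µg/mL for 1 h at 4 C; z-score combines 667 nm fluorescence of each spot with its signal to noise.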 The note with it: higher = more signal.
The target in assay [19] is Torsin-1A-interacting protein 1 (Homo sapiens) (UniProt Q5JTV8). Kind of assay: LAP1 binders from COS7 cell lysate, primary screen, small-molecule microarray, 635/667 nm fluorescence (AID 1116). The note with it: COS7-hLAP1 lysate binding, 635 nm fluorescence, higher = more signal.
Sequence of Torsin-1A-interacting protein 1 (Homo sapiens) (Q5JTV8 whole entry, looked up): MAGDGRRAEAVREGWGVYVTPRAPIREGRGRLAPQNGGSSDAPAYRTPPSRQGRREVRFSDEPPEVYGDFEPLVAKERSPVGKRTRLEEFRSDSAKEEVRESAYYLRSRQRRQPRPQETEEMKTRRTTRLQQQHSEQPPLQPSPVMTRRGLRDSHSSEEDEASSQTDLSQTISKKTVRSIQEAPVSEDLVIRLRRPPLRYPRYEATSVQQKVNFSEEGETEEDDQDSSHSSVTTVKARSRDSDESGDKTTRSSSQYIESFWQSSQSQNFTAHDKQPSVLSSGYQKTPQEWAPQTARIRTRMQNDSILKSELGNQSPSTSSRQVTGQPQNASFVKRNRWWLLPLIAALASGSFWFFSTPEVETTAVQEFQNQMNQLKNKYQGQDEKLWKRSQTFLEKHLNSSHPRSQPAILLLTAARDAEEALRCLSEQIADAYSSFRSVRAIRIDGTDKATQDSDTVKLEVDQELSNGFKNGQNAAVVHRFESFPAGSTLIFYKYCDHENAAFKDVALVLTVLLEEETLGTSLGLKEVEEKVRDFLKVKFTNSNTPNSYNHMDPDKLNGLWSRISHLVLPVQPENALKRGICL
The target of assay [20] is Alpha-bungarotoxin (Bungarus multicinctus) (UniProt P60615). Nature of the assay: alpha-bungarotoxin binders on microarray, profiling panel, artefact control for SMM control protein annotation, biochemical, small-molecule microarray, Alexa647 label, 635/667 nm fluorescence (AID 1117). The note with it: alpha-BTX-A647 binding fluorescence, higher = more signal.
Sequence of Alpha-bungarotoxin (Bungarus multicinctus) (P60615 whole entry, looked up): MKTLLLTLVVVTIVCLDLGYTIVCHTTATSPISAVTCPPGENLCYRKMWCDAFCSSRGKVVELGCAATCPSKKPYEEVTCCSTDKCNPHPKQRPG

From PubChem BioAssay come the findings set out here.

Active and inactive are the calls of the source.

Take `CC(CCC(=O)OC[C@H]1O[C@H](C#Cc2ccccc2)C=C[C@@H]1Oc1ccc(C)cc1)=NOC[C@@H](C)[C@H](OCc1ccccc1)C(C)C`: the composite z-score in assay [1] is -1.11; in assay [2] it was -0.247; in assay [3], -0.506; in [5], -0.434; in [6], -1.3; in assay [7], -1.05. Also, the composite z-score in [8] was -1.09; in assay [9] it was -0.613; in assay [10] it was 0.211; in assay [11], -1.89; in assay [13], -0.502; in [14], -1.24. Further, the composite z-score was -0.336 in assay [15]; -0.0573 in assay [16]; -0.899 in assay [17]; -0.902 in assay [18]; -0.746 in assay [19]; -0.79 in [20]. In addition, the results for the z-score in assay [4] and in assay [12] were 0.371 (inactive) and -0.982, respectively.

Consider `OC[C@H]1O[C@H](C#Cc2ccccc2)C=C[C@@H]1O`, for which the composite z-score in assay [1] was 0.721; in assay [2], -0.301; in assay [3], -0.385; in assay [5] it was 0.194; in [6] it was 0.356; in assay [7], 0.506. The composite z-score in assay [8] is 0.546; in [9], 0.546; in assay [10] it was 0.408; in assay [11] it was 0.0191; in assay [13], 0.484; in [14], -0.12. The composite z-score in [15] is -0.644; in assay [16] it was 0.0251; in [17], 0.0141; in [18] it was -0.0125; in [19] it was -0.0177; in assay [20], 0.42. The z-score in assay [4] is 0.072 (inactive); in [12], -0.125.

For `CO[C@H]1COC(=O)[C@H](C)COC(=O)[C@@H](OCc2ccccc2)C=C[C@@H]1C`, the composite z-score in assay [1] is -0.0072; in assay [2], -0.386; in assay [3], -0.743; in [5], 0.083; in [6] it was -0.357; in [7], 0.274. In addition, the composite z-score in [8] was -0.266; in assay [9] it was 0.32; in assay [10] it was 0.251; in [11] it was -0.0848; in [13], 0.328; in assay [14] it was -0.46. Moreover, the composite z-score in [15] is -0.726; in assay [16] it was -0.123; in assay [17] it was -0.0769; in assay [18], -0.379; in assay [19] it was -0.149; in assay [20], -0.281. In addition, the figures for the z-score in assay [4] and in [12] were 0.0228 (inactive) and -0.0886, respectively.

For the compound `COC(=O)[C@H](C)NC(=O)CCC1CC(OC(=O)NCc2cccc3ccccc23)CC2(CCCC(COC(=O)NCCOc3ccccc3)O2)O1` (stereo not given in full), the composite z-score in [1] is 1.1; in assay [2], -0.357; in assay [3] it was -0.413; in assay [5], 0.411; in assay [6], 0.526; in [7], 0.148. For the same compound, the composite z-score in [8] was 0.319; in [9], -0.303; in assay [10], -0.143; in assay [11], 1.33; in assay [13], 0.43; in [14], 1.33. The composite z-score in assay [15] is -0.232; in assay [16], -0.251; in assay [17], -0.138; in assay [18], -0.559; in assay [19], 0.347; in assay [20] it was 0.862. Moreover, the z-score was -0.834 (inactive) in assay [4] and -0.682 in assay [12].

As to `O=C1C2=CC[C@H]3C(=O)N(C4CCCCC4)C(=O)[C@H]3[C@H]2[C@H](O)[C@@H]2O[C@H]12`, the composite z-score was -0.541 in assay [1]; -0.121 in assay [2]; -0.588 in assay [3]; -0.246 in assay [5]; -1.31 in [6]; 0.0862 in [7]. Also, the composite z-score is -1.22 in assay [8]; 0.271 in assay [9]; -0.185 in [10]; -1.46 in assay [11]; -0.0026 in assay [13]; -0.883 in assay [14]. The composite z-score in assay [15] is -0.828; in assay [16], -0.206; in assay [17], -0.282; in assay [18], -0.307; in [19], -0.11; in assay [20] it was -0.635. The results for the z-score in assay [4] and in assay [12] were 15.3 (active) and -5.43, respectively.
